Results on 80 compounds are retold here after PubChem BioAssay AID624156 (Broad Institute, 2012).

About 900 (2%) of roughly 46,000 compounds were called active. About 1% were inconclusive and are not listed. Cut-off read from the data, not from the text of the source: active = ROS induction above about 79% (passing the limit was not always enough); inconclusive = no clear call, values can overlap the other calls. Many of the other results were omitted from the sample, so actives are more common in it than they were.

A short description of the test: ROS inducers in U2OS cancer cells, primary screen, cell-based, H2DCF-DA fluorescence (AID 624156).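 Note: 0% = DMSO vehicle median and 100% = reference compound median.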 The note with it: at 10 µM, active compounds read high.
For `CCOc1ccc2c(=O)c(Oc3ccccc3Br)coc2c1`, the ROS induction (% of piperlongumine) is 0.931% (inactive).

With `O=C(CN(Cc1ccc(Cl)cc1Cl)S(=O)(=O)c1ccccc1)N1CCCC1`, the ROS induction (% of piperlongumine) was -2.84% (inactive).

Regarding `N#CC(C(=O)Nc1cccc(C(F)(F)F)c1)=C1CCCCCC1`, the ROS induction (% of piperlongumine) is 14.7% (inactive).

Consider `NS(=O)(=O)c1ccc(CCNC2=CC(=O)OC23CCCCC3)cc1`, for which the ROS induction (% of piperlongumine) was -9.03% (inactive).

As to `COc1ccc(CN(C)C[C@H]2Oc3ccc(NC(=O)Cc4ccccc4)cc3CC(=O)N([C@@H](C)CO)C[C@@H]2C)cc1`, the ROS induction (% of piperlongumine) is 65.1% (inactive).

In the case of `CC(C)C1N=C2c3ccccc3N=C(SCC(=O)c3ccc(Br)cc3)N2C1=O` (stereo not given), the ROS induction (% of piperlongumine) was 63.2% (inactive).

For `CC1CCN(S(=O)(=O)c2ccc(Cl)c(C(=O)Nc3ccccc3[N+](=O)[O-])c2)CC1`, the ROS induction (% of piperlongumine) was -11.1% (inactive).

In the case of `Cc1cccc(NC(=O)c2nnn(-c3cccc(C(F)(F)F)c3)c2N)c1`, the ROS induction (% of piperlongumine) was -17.1% (inactive).

As to `O=C(CSc1nc(-c2cccs2)cc(C(F)(F)F)n1)OCCCc1ccccc1`, the ROS induction (% of piperlongumine) is 1.26% (inactive).

For `Cc1cc(-c2cccs2)c2c(N)c(C(=O)c3ccccc3)sc2n1`, the ROS induction (% of piperlongumine) is 95.7% (active).

With `CC(C)(C)NC(=S)N1CCn2cccc2C1c1ccccc1F` (stereo not given), the ROS induction (% of piperlongumine) is 2.09% (inactive).

As for `CO[C@H]1O[C@H](CO)[C@@H](OC(=O)Nc2ccccc2-c2ccccc2)[C@H](OC(=O)Nc2ccccc2)[C@H]1OC(=O)Nc1ccccc1`, the ROS induction (% of piperlongumine) is 132% (active).

For `CCOC(=O)/C(C#N)=c1/s/c(=C2/C=Cc3ccccc3N2CC)c(=O)n1CC`, the ROS induction (% of piperlongumine) is 23.1% (inactive).

For the compound `COC(=O)c1c(C)n(CCNc2ccc([N+](=O)[O-])cc2)c2ccc(O)cc12`, the ROS induction (% of piperlongumine) was 98.5% (active).

As for `COc1ccc(C2C(C(=O)N(C)c3ccc(C(C)C)cc3)CC(=O)N2c2ccc(OC)cc2)cc1` (stereo not given), the ROS induction (% of piperlongumine) is 16.7% (inactive).

Consider `COc1ccc(NS(=O)(=O)c2ccc(OCC(F)(F)F)c(C#N)c2OCC(F)(F)F)cc1`, for which the ROS induction (% of piperlongumine) is -8.52% (inactive).

Regarding `CC(C)c1ccc(N2C(=O)CSCC2(C(=O)NC2CCCCC2)c2ccc(Cl)cc2)cc1` (stereo not given), the ROS induction (% of piperlongumine) was -3.88% (inactive).

As for `O=C(N/N=C/c1cc(F)ccc1O)c1ccccc1O`, the ROS induction (% of piperlongumine) was -13.6% (inactive).

Take `CCc1ccc(OCC(N)=O)cc1`: the ROS induction (% of piperlongumine) is 18.8% (inactive).

As for `C[C@@H]1CN([C@H](C)CO)C(=O)c2cc(NC(=O)NC3CCCCC3)ccc2O[C@H]1CN(C)S(C)(=O)=O`, the ROS induction (% of piperlongumine) was -3.72% (inactive).

With `O=C1O[C@@H](c2ccccc2)[C@@H](c2ccccc2)N2[C@@H](c3ccccc3OCCO)[C@]3(C(=O)Nc4ccccc43)[C@@H](C(=O)N3CCCCCCC3)[C@H]12`, the ROS induction (% of piperlongumine) was 108% (active).

As for `CC(C)OC(=O)C1=c2s/c(=C\c3cccnc3)c(=O)n2C(N)=C(C#N)C1c1cccnc1` (stereo not given), the ROS induction (% of piperlongumine) is 104% (active).

For the compound `CCc1cccc(O[C@@H]2O[C@@H]3COC(c4ccccc4)O[C@H]3[C@H](O)[C@H]2NC(C)=O)c1` (stereo not given in full), the ROS induction (% of piperlongumine) was -15.2% (inactive).

On to `CCCC(O)C#Cc1cnc2c(c1)C(=O)N([C@H](C)CO)C[C@H](C)[C@H](CN(C)S(=O)(=O)c1ccc(C#N)cc1)O2` (stereo not given in full), for which the ROS induction (% of piperlongumine) is -0.235% (inactive).

`CN(C(=O)c1noc2c1CSc1ccccc1-2)c1cccc(C(F)(F)F)c1`: the ROS induction (% of piperlongumine) is -4.5% (inactive).

In the case of `COC(=O)c1ccc(-c2ccco2)n1CC(=O)NC1CCCC1`, the ROS induction (% of piperlongumine) was -2.05% (inactive).

On to `COC(=O)c1ccccc1NC(=O)CSc1n[nH]c(-c2ccncc2)n1`, for which the ROS induction (% of piperlongumine) is -0.326% (inactive).

Take `C=CCn1c(=S)sc2c(SCC(=O)N3CCc4ccccc43)ncnc21`: the ROS induction (% of piperlongumine) was -9.07% (inactive).

Regarding `C[C@@H]1CN([C@@H](C)CO)C(=O)Cc2cc(NC(=O)Cn3cnnn3)ccc2O[C@@H]1CN(C)S(=O)(=O)c1cn(C)cn1`, the ROS induction (% of piperlongumine) is 4.76% (inactive).

`CCNC(=S)N1CCN(CCN=CC2=C(O)CC(c3ccccc3)CC2=O)CC1` (stereo not given): the ROS induction (% of piperlongumine) was -5.61% (inactive).

For `O=C1CSc2ccccc2N1Cc1ccc(Cl)cc1`, the ROS induction (% of piperlongumine) is 2.65% (inactive).

`O=C(c1cc([N+](=O)[O-])ccc1NCc1cccnc1)N1CCOCC1`: the ROS induction (% of piperlongumine) was 1.17% (inactive).

On to `Cc1noc(C)c1NC(=O)N(C)C[C@H]1Oc2ccc(NC(=O)Nc3ccc(C(F)(F)F)cc3)cc2CC(=O)N([C@@H](C)CO)C[C@@H]1C`, for which the ROS induction (% of piperlongumine) was 87.8% (active).

For the compound `O=C(CCCCCCC(=O)Nc1ccccc1O)N/N=C/c1ccc(C(F)(F)F)cc1`, the ROS induction (% of piperlongumine) was 7.34% (inactive).

For `CC1=C(C(=O)OC(C)C)C(c2cn(-c3ccccc3)nc2-c2ccc(OC(C)C)cc2)NC(=O)N1` (stereo not given), the ROS induction (% of piperlongumine) was -3.28% (inactive).

`COC(=O)C(CC#Cc1ccc2c(c1)[C@]1(C(=O)N2)[C@H](c2ccccc2OCCO)N2[C@H](c3ccccc3)[C@H](c3ccccc3)OC(=O)[C@H]2[C@@H]1C(N)=O)C(=O)OC`: the ROS induction (% of piperlongumine) is 447% (active).

As to `C[C@@H]1CN([C@@H](C)CO)C(=O)c2cc(NC(=O)CCCN(C)C)ccc2O[C@H]1CN(C)Cc1ccccc1`, the ROS induction (% of piperlongumine) was -15.8% (inactive).

Take `COc1ccc(CNCC2(c3ccccc3)CCCC2)cc1`: the ROS induction (% of piperlongumine) was 4.91% (inactive).

Regarding `O=C1O[C@@H](c2ccccc2)[C@@H](c2ccccc2)N2[C@@H](c3ccc(OCCO)cc3)[C@]3(C(=O)Nc4ccc(C#CCCO)cc43)[C@@H](C(=O)O)[C@H]12`, the ROS induction (% of piperlongumine) was 0.895% (inactive).

Consider `CCCC(O)C#Cc1cnc2c(c1)C(=O)N([C@H](C)CO)C[C@H](C)[C@H](CN(C)Cc1ccc(F)cc1)O2` (stereo not given in full), for which the ROS induction (% of piperlongumine) was 94.3% (active).

As for `COC(=O)/C=C1\SC(=NC(=O)c2ccc(F)cc2)NC1=O`, the ROS induction (% of piperlongumine) was 1.03% (inactive).

Take `C[C@@H]1CN([C@@H](C)CO)C(=O)c2cc(NC(=O)Cc3ccccc3)ccc2O[C@H]1CN(C)Cc1ccc(Cl)c(Cl)c1`: the ROS induction (% of piperlongumine) is 44.7% (inactive).

As to `COCCOC(=O)N1C(=O)[C@@]2(c3cc(C#CCC(C(=O)OC)C(=O)OC)ccc31)[C@H](c1ccc(OCCO)cc1)N1[C@H](c3ccccc3)[C@H](c3ccccc3)OC(=O)[C@H]1[C@@H]2C(N)=O`, the ROS induction (% of piperlongumine) is 166% (active).

As for `C[C@@H]1CN([C@@H](C)CO)C(=O)Cc2cc(NC(=O)Cc3ccccc3)ccc2O[C@@H]1CN(C)Cc1ccc(Oc2ccccc2)cc1`, the ROS induction (% of piperlongumine) was 115% (active).

On to `CN(C)c1ccc(/C=C(\C#N)S(=O)(=O)c2ccccc2)cc1C#N`, for which the ROS induction (% of piperlongumine) is -4.92% (inactive).

For the compound `COC(=O)c1sccc1NC(=O)Cc1noc2ccc(C)cc12`, the ROS induction (% of piperlongumine) was -3.41% (inactive).

For the compound `Cc1noc(C)c1NC(=O)Nc1ccc2c(c1)CC(=O)N([C@H](C)CO)C[C@@H](C)[C@@H](CN(C)Cc1ccc(C(F)(F)F)cc1)O2`, the ROS induction (% of piperlongumine) was 6.6% (inactive).

For the compound `O=C(NC1CCCCCCC1)c1cccs1`, the ROS induction (% of piperlongumine) is -3.89% (inactive).

Regarding `C=CCNC(=O)[C@H]1[C@@H]2C(=O)O[C@@H](c3ccccc3)[C@@H](c3ccccc3)N2[C@@H](c2ccccc2OCCO)[C@]12C(=O)N(C(=O)OCCOC)c1ccc(C#Cc3ccc(OC)cc3)cc12`, the ROS induction (% of piperlongumine) is 15.7% (inactive).

Turning to `Cc1ccc2c(c1)c(-c1ccccc1)c(-c1ccccc1)n2CC(O)CNCc1ccco1` (stereo not given), the ROS induction (% of piperlongumine) is 4.62% (inactive).

Turning to `C[C@H]1CN([C@@H](C)CO)C(=O)Cc2cc(NC(=O)Nc3ccc4c(c3)OCO4)ccc2O[C@H]1CN(C)Cc1ccc(C(=O)Nc2ccccc2N)cc1`, the ROS induction (% of piperlongumine) is 29.3% (inactive).

Regarding `O=C(CCCCC(=O)N/N=C/c1ccc[nH]1)NO`, the ROS induction (% of piperlongumine) was -11.8% (inactive).

In the case of `C[C@@H]1CN([C@H](C)CO)C(=O)Cc2cc(NC(=O)Cn3cnnn3)ccc2O[C@@H]1CN(C)S(=O)(=O)c1ccc(F)cc1`, the ROS induction (% of piperlongumine) is 3.99% (inactive).

Turning to `C[C@@H]1CN([C@H](C)CO)C(=O)Cc2cc(NC(=O)Cc3cn(C)c4ccccc34)ccc2O[C@@H]1CN(C)S(=O)(=O)c1ccccc1`, the ROS induction (% of piperlongumine) is 18.9% (inactive).

For the compound `Cc1cc(Nc2ccc(Cl)cc2)c2ccccc2n1`, the ROS induction (% of piperlongumine) is 6.49% (inactive).

In the case of `O=S(=O)(NCc1csc(-c2cccnc2)n1)c1ccc2c(c1)CCCC2`, the ROS induction (% of piperlongumine) was 5.59% (inactive).

Regarding `Cc1ccc(Nc2cc(C(=O)NCC3CCCO3)c3ccccc3n2)cc1C` (stereo not given), the ROS induction (% of piperlongumine) was 1.21% (inactive).

For `CNC[C@H]1Oc2ccc(NS(=O)(=O)c3cn(C)cn3)cc2C(=O)N([C@@H](C)CO)C[C@@H]1C`, the ROS induction (% of piperlongumine) was 5.85% (inactive).

Regarding `COCc1cc(C)nc2sc(C(N)=O)c(N)c12`, the ROS induction (% of piperlongumine) was 10.2% (inactive).

As to `O=C(CSc1n[nH]c(-c2ccncc2)n1)Nc1ccccc1F`, the ROS induction (% of piperlongumine) was -7% (inactive).

With `Cc1cccc(NC(=S)N2CCn3cccc3C2c2cccs2)c1` (stereo not given), the ROS induction (% of piperlongumine) is -3.68% (inactive).

For the compound `O=c1c2ccccc2nc(SCc2cccc(F)c2)n1C1CC1`, the ROS induction (% of piperlongumine) is 17.8% (inactive).

With `Cc1ccc2c(Sc3ccc(Cl)cc3)c(C(=O)NC3CCCC3)[nH]c2c1`, the ROS induction (% of piperlongumine) was -12.5% (inactive).

With `CC(=NCc1ccco1)C1=C(O)c2ccccc2C1=O`, the ROS induction (% of piperlongumine) is 146% (active).

Regarding `Cc1ccc(Nc2nc(C)cc(C)c2C(N)=O)cc1`, the ROS induction (% of piperlongumine) is 19.7% (inactive).

As to `C[C@H]1CN([C@@H](C)CO)C(=O)c2cccc(NS(=O)(=O)c3ccc(Cl)cc3)c2O[C@@H]1CN(C)Cc1ccc(Oc2ccccc2)cc1`, the ROS induction (% of piperlongumine) is 23.2% (inactive).

In the case of `CC(=O)Nc1ccc(NC(=O)COc2ccccc2C(=O)Nc2cccc(Cl)c2Cl)cc1`, the ROS induction (% of piperlongumine) was -10% (inactive).

For `C[C@@H]1CN([C@H](C)CO)C(=O)Cc2cc(NC(=O)Nc3ccccc3)ccc2O[C@H]1CN(C)Cc1ccc(Cl)c(Cl)c1`, the ROS induction (% of piperlongumine) is 13.3% (inactive).

As for `C=CCn1c2ccccc2c2nnc(SCCCC(=O)c3ccc(F)cc3)nc21`, the ROS induction (% of piperlongumine) was 81.9% (active).

Take `COC(=O)C1=C(N)Oc2cc(C)oc(=O)c2C1c1cccnc1` (stereo not given): the ROS induction (% of piperlongumine) was 69.7% (inactive).

Regarding `COc1ccc(NC(=O)N(C)C[C@@H]2Oc3ncc(-c4cccc(OC)c4)cc3C(=O)N([C@H](C)CO)C[C@@H]2C)cc1`, the ROS induction (% of piperlongumine) was 69.6% (inactive).

On to `C[C@H](CO)N1C[C@H](C)[C@H](CN(C)C(=O)Nc2ccc3c(c2)OCO3)Oc2ncc(Br)cc2C1=O`, for which the ROS induction (% of piperlongumine) was 2.65% (inactive).

Consider `C=CCn1c(SCc2nnc(SCC(=O)c3ccc(Cl)cc3)o2)nnc1-c1ccccc1`, for which the ROS induction (% of piperlongumine) is -1.34% (inactive).

Consider `COc1cccc(-c2cnc3c(c2)C(=O)N([C@H](C)CO)C[C@H](C)[C@H](CN(C)Cc2ccncc2)O3)c1`, for which the ROS induction (% of piperlongumine) was 32.7% (inactive).

Turning to `O=C(Nc1ccccc1)Nc1ccccc1C(=O)N1CCOCC1`, the ROS induction (% of piperlongumine) was -0.785% (inactive).

In the case of `COC(=O)c1ccc(NC(=S)N2CCOCC2)cc1`, the ROS induction (% of piperlongumine) was -2.33% (inactive).

On to `CNC(=O)NC(=O)CSc1ncnc2sc(-c3ccccc3)cc12`, for which the ROS induction (% of piperlongumine) is 5.81% (inactive).

Consider `CCC/C=C/C(=O)OC1C(O)C23C(O)OC4(CCC5C6(C)CCC(OC7OC(C(=O)O)C(O)C(OC8OC(CO)C(O)C(O)C8OC8OC(C)C(O)C(O)C8OC8OCC(O)C(O)C8O)C7OC7OC(CO)C(O)C(O)C7O)C(C)(C)C6CCC5(C)C4(C)CC2OC(C)=O)C3CC1(C)C` (stereo not given), for which the ROS induction (% of piperlongumine) is -31.6% (inactive).

Consider `CCOC(=O)N1CCC(NC(=O)NCc2noc3ccccc23)CC1`, for which the ROS induction (% of piperlongumine) was -11.6% (inactive).

Regarding `Cc1cccc(N2CCN(C(=O)CC3(CC4=NS(=O)(=O)c5ccccc5N4)CCCC3)CC2)c1C`, the ROS induction (% of piperlongumine) was 172% (active).
